Rows were chosen to be rich in hits. Some 1.1% of all compounds tested hit in one or more screens of this group.
Tb PFK inh: blocks T. brucei phosphofructokinase. O15648. T. brucei PFK, ADP-Glo luminescence. Potency, µM (titrated, usually from 57.5 µM), inactives show at the highest dose activity, negative = inhibition, actives largely listed as inhibitors. 330,000 tested, 0.17% active. AID 485367;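 further: 0% = uninhibited 1x PFK enzyme wells and -100% = no-enzyme wells; nearly all actives have a fitted effect of over 60% in size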
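1.25 nM PFK with 0.5 mM F6P and 0.1 mM ATP in 0.1 M TEA pH 8.0, 5 mM MgCl2, incubated 45 min at room temperature; ADP measured by ADP-Glo luminescence; compounds titrated up to 57 uM.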
Pin1 inhibitor: blocks the human prolyl isomerase Pin1; Potency, µM (doses to about 115 µM), for inactives: at the highest dose activity, negative = inhibition, usual class: inhibitors; Q13526; 390,000 tested, 0.009% active; Pin1 FP peptide displacement, HiFluor488, 10 min; active means well fitted inhibition curve with a large enough effect in the polarisation, with a control signal flat, not every such curve was filed as active; inconclusive means small, poorly fitted or top-dose-only effect, or effect the other way, or a change in a side signal; inactive means no such curve, though single readings can be large or run the other way; the % refers to the polarisation
GLS inh: glutaminase GLS (human) inhibition. O94925. GLS enzymatic activity, qHTS titration. Potency, µM (top dose mostly 45.5 µM), for the others: top-dose activity change, negative = inhibition, actives largely listed as inhibitors. 410,000 tested, 0.21% active. AID 624170
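Read-out is an Amplex red fluorescence increase coupled through glutamate oxidase and HRP, measured before and after 30 min room-temperature incubation. hKGA is in 45 mM KH2PO4 (pH 8.2) with 0.02% Tween-20; glutamine added as 1mM solution.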
VDR inhibitor: vitamin D3 receptor (human) inhibition. P11473. AID 504847. VDR-SRC2-3 peptide fluorescence polarization, 2 h. Potency, µM, for the others: max response, negative = inhibition, actives largely listed as inhibitors. 400,000 tested, 0.93% active
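Fluorescence polarization assay of small-molecule disruption of VDR binding to coregulator peptide SRC2-3. Compounds and controls pin-transferred, then read after 2 h incubation at ambient room temperature.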
Tb PGK inh: blocks T. brucei phosphoglycerate kinase; P07378; PGK/GAPDH coupled, Kinase-Glo luminescence, 60 min; Potency, µM (highest dose often 57.5 µM), without a hit: at the highest dose activity change, negative = inhibition, usual class: inhibitors; 380,000 tested, 0.043% active; further: nearly all actives have a fitted effect of over 60% in size
Target sequence (P07378 whole entry, looked up): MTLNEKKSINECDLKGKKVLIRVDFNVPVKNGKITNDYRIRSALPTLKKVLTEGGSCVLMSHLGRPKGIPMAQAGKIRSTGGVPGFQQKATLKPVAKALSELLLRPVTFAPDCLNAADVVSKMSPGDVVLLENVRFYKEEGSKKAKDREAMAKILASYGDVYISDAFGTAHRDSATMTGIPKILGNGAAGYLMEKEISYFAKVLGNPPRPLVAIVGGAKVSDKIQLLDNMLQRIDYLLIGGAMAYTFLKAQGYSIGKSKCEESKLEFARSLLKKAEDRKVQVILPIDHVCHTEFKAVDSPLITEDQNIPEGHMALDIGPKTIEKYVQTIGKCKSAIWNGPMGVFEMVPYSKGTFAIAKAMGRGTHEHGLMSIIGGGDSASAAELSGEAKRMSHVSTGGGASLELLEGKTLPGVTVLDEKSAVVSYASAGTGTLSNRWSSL
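Luminescent ATP detection (Kinase-Glo Plus) follows a 60-minute room-temperature incubation, with wells lacking PGK as controls. Buffer: 100 mM TEA (pH 7.6), 5 mM MgCl2, 0.01% Tween-20. Coupling enzyme GAPDH (100 nM final) supplies unstable 1,3-BPG in-well.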
* marks the source's active call; other numbers are inactive results; i = inactive; ? = inconclusive; / = no result shown; ! = not confirmed by another sample. Unless noted, the call rests on the fitted dose curve; in most records, active means well fitted curve in the direction sought with a large enough effect; inconclusive means small, poorly fitted or top-dose-only effect, or another doubt; inactive means no such curve, though single readings can be large; an effect the other way counts as inactive or inconclusive. Unless noted, on the % scale 0 is the no-effect control and ±100 the full control effect; potency means the concentration at half of the fitted maximal effect.

SMILES	Tb PFK inh	Pin1 inhibitor	GLS inh	VDR inhibitor	Tb PGK inh
O=C(/C=C/c1ccc2c(c1)OCCO2)c1ccccc1	1%	-2%	-1%	50µM*	-6%
Cc1cc(O)c(C=O)c2c1C(=O)Oc1c(C)c(O)c3c(c1O2)C(O)OC3=O (stereo unspecified)	/	/	/	6.3µM*	/
O=C1C(=O)N(C2CCN(S(=O)(=O)c3ccccc3)CC2)CCN1Cc1ccccc1	/	-9%	6%	13%	-8%
O=[N+]([O-])c1ccc(O)c(C2=NNC(c3ccccc3F)C2)c1 (stereo unspecified)	2%	?	-19%	79µM*	-5%
COc1cc(OC)c(NC(=O)NCCn2nnc3cc(S(=O)(=O)N(C)C)ccc32)cc1Cl	/	4%	2%	15%	-10%
O=[N+]([O-])c1c(NCCCO)cc(SCc2ccco2)c2nonc12	?	0%	2%	-25%	i
COc1ccc2[nH]c(=O)c(CN(Cc3nnnn3Cc3ccco3)C3CCCCC3)cc2c1	-8%	-3%	?	79µM*	0%
C[C@H](CO)N1C[C@H](C)[C@@H](CN(C)S(=O)(=O)c2ccccc2)Oc2ccc(NC(=O)NC3CCCCC3)cc2C1=O	2%	0%	-2%	-8%	-8%
CCOc1cc(CNc2ccc(N3CCOCC3)cc2)cc(Br)c1OCC	?	0%	13µM*	0%	1%
Cc1ccccc1-c1ccc2ncnc(N3CCNCC3)c2c1	/	/	/	50µM*	/
COc1cccc(CNC(=O)c2nn(-c3ccc(C)cc3)c(=O)c3c2c2ccccc2n3C)c1	/	2%	0%	-9%	-2%
O=C(NCCN1C(=O)C2C3C=CC(C3)C2C1=O)Nc1ccccc1 (stereo unspecified)	4%	1%	-3%	-16%	8%
COc1ccccc1N1CCN(CCn2c(=O)c3c(c4ccccc4n3C)n(C)c2=O)CC1	/	/	/	45µM*!	/
O=C(/C(=N\O)n1cncn1)c1ccc(Cl)cc1Cl	-1%	10%	-10%	11%	-3%
COc1cc(C)c2c(c1C=O)Oc1c(c(C)c(O)c3c1C(O)OC3=O)OC2=O (stereo unspecified)	-29%	?	-5%	45µM*	?
CCOC(=O)N1CCN(c2c(F)cc3[nH]c(=S)[nH]c3c2Br)CC1	12%	4%	7.1µM*	?	1%
O=C(Oc1ccc(Br)cc1C(=S)N1CCOCC1)c1ccc(F)cc1	-17%	-3%	10%	79µM*	0%
CS(=O)(=O)Nc1cccc(-c2ccc3ncnc(N4CCOCC4)c3c2)c1	/	/	/	45µM*	/
CC(C)OC(=O)c1c(NC(=O)C2CC=CCC2C(=O)O)sc2c1CCCCC2 (stereo unspecified)	-5%	-10%	9%	?	?
CCOc1ccc(NC(=O)[C@@H](c2ccccc2)N2Cc3ccccc3C2=O)cc1	/	-1%	3%	-15%	-1%
CN1CCN(C(c2ccc(Cl)cc2)c2cc(Cl)c3cccnc3c2O)CC1 (stereo unspecified)	-20%	5%	?	45µM*	-8%
CC1(C)SC2C(N3C(=O)C(c4ccccc4)NC3(C)C)C(=O)N2C1C(=O)O (stereo unspecified)	/	/	28µM*	-9%	/
CCC(C)NC(=O)C1CCC(=O)N1CCc1ccccc1 (stereo unspecified)	4%	-1%	0%	-6%	i
CC(=O)NCCNc1ncnc2ccc(-c3ccccc3C)cc12	/	/	/	45µM*	/
COc1ccc(C(=O)/C=C2\C(=O)Nc3ccc(Br)cc32)cc1	/	3%	1%	?	-4%
SMILES	Tb PFK inh	Pin1 inhibitor	GLS inh	VDR inhibitor	Tb PGK inh
COc1cc(C2NC(=O)C(C#N)=C(Nc3cccc(C)c3)S2)ccc1O (stereo unspecified)	2%	5%	35%	32µM*	2%
COC1=CC(=O)C(C(=O)c2ccccc2)=CC1=O	/	/	/	32µM*	/
CCCCC/C=C\C/C=C\C/C=C\CCCCC(=O)NC(C)C(=O)O (stereo unspecified)	/	/	/	-13%	/
CSc1ccc(NC(N)=S)cc1	-3%	-1%	-2%	-19%	1%
O=C(CCCCCn1c(=O)c2sccc2n(Cc2ccc(Cl)cc2)c1=O)NCc1ccc2c(c1)OCO2	/	-2%	-8%	89µM*	1%
CC(C)CCNC(=O)c1ccc2c(c1)NC(=O)C(CS(=O)(=O)Cc1ccc(F)cc1)N2 (stereo unspecified)	/	15%	13µM*	20%	-3%
Cc1ccc(NCc2ccccc2OCc2ccccc2F)cc1	0%	-4%	16%	12%	-2%
CC(Oc1ccccc1)C(=O)NC1C(=O)N2C(C(=O)O)C(C)(C)S[C@@H]12 (stereo partly specified)	/	/	/	9%	/

Assay outcomes (PubChem BioAssay)
